Assay results taken from PubChem BioAssay (NCATS).
Where “and” joins values, the source holds several entries; their conditions need not be identical. Equal values may be shown once. Results filed as inconclusive are left out. Calls of active or inactive are those of the source. The call rests on the fitted dose curve; in most records, active means well fitted curve in the direction sought with a large enough effect; inconclusive means small, poorly fitted or top-dose-only effect, or another doubt; inactive means no such curve, though single readings can be large; an effect the other way counts as inactive or inconclusive.

How the values were obtained:
[1] = Quantitative highthroughput screen to assess conditional lethalithy of NOMO1 cells grown in RPMI1640 with dialyzed fetal bovine serum (RPMI+ds) (AID 1963877); further: nearly all actives have a fitted effect of over 30% in size;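 on viability: series mostly up to about 46 µM; 100% = DMSO control wells and 0% = empty wells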
Summary of the method: (§1)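 Each medium arm—HPLM with 10% dialyzed FBS, or RPMI1640 with 5 mM glucose and 10% untreated or dialyzed FBS—was screened against an 11-point, 3-fold compound titration for 48 h at 37 °C, with CellTiter-Glo luminescence as endpoint.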

[2] = Quantitative highthroughput screen to assess conditional lethalithy of NOMO1 cells grown in Human Plasma-Like Medium with dialyzed fetal bovine serum (HPLM+ds) (AID 1963878); further: nearly all actives have a fitted effect of over 35% in size;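 on viability: 100% = DMSO wells and 0% = empty wells on each plate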
Summary of the method: as §1

[3] = Quantitative highthroughput screen to assess conditional lethalithy of P12 Ichikawa cells grown in Human Plasma-Like Medium with dialyzed fetal bovine serum (HPLM+ds) (AID 1963879); conditions: Potency: viability; further: nearly all actives have a fitted effect of over 35% in size; on viability: series mostly up to about 46 µM
Summary of the method: as §1

[4] = Quantitative highthroughput screen to assess conditional lethalithy of P12 Ichikawa cells grown in RPMI1640 with dialyzed fetal bovine serum (RPMI+ds) (AID 1963880); conditions: Potency: P12-Ichikawa viability; further: nearly all actives have a fitted effect of over 35% in size;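 on viability: 100% = DMSO wells and 0% = empty wells on each plate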
Summary of the method: as §1

[5] = Quantitative highthroughput screen to assess conditional lethalithy of P12 Ichikawa cells grown in RPMI1640 with untreated serum (RPMI+s) (AID 1963881); conditions: Potency: viability; further: nearly all actives have a fitted effect of over 35% in size;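 on viability: series mostly up to about 46 µM; 100% = DMSO wells and 0% = empty wells without cells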
Summary of the method: as §1

[6] = Quantitative highthroughput screen to assess conditional lethalithy of SEM cells grown in Human Plasma-Like Medium with dialyzed fetal bovine serum (HPLM+ds) (AID 1963882); further: nearly all actives have a fitted effect of over 35% in size; on viability: series mostly up to about 46 µM
Summary of the method: as §1

[7] = Quantitative highthroughput screen to assess conditional lethalithy of SEM cells grown in RPMI1640 with unreated serum (RPMI+s) (AID 1963883); further: nearly all actives have a fitted effect of over 35% in size;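 on viability: 100% = DMSO wells and 0% = empty wells without cells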
Summary of the method: as §1

[8] = Quantitative highthroughput screen to assess conditional lethalithy of SEM cells grown in RPMI1640 with dialyzed fetal bovine serum (RPMI+ds) (AID 1963884); further: nearly all actives have a fitted effect of over 35% in size;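 on viability: series mostly up to about 46 µM; 100% = DMSO control wells and 0% = empty wells without cells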
Summary of the method: as §1

[9] = Cellular viability qHTS for adrenocortical cancer (ACC) cell line SW-13 (AID 1963989); conditions: SW-13 ACC cells viability, CellTiter-Glo, 48 h; activity (max response): hits give low values; further: nearly all actives have a fitted effect of over 65% in size;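 on activity (max response): cells grown in serum-free medium with ITS supplement; on the % scale 0 is the no-effect control and ±100 the full control effect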
Summary of the method: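 Luminescent ATP read-out (CellTiter-Glo, 20 min at room temperature) measured metabolically competent SW-13 cells after 48 h compound treatment. Final concentrations spanned up to 46 uM; bortezomib served as positive control.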

[10] = Cellular viability qHTS for adrenocortical cancer (ACC) cell line NCI-H295R (AID 1963990); further: nearly all actives have a fitted effect of over 60% in size
Summary of the method: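 IC50 and maximal efficacy derive from four-parameter logistic modelling of titration curves, with reads scaled between DMSO-only wells (0%) and doxorubicin hydrochloride (100% inhibition). Compounds spanned up to 46 uM over 48 h.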

[11] = Quantitative highthroughput screen to assess conditional lethalithy of NOMO1 cells grown in RPMI1640 with untreated serum (RPMI+s) (AID 1963876); further: nearly all actives have a fitted effect of over 35% in size;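 on viability: 100% = DMSO wells and 0% = empty wells without cells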
Summary of the method: as §1
Potency means the concentration at half of the fitted maximal effect.

O=Nc1c(-c2c(O)[nH]c3cc(Br)ccc23)[nH]c2ccccc12
active: Potency [1] 10.5 µM | Potency [2] 5.9 µM | Potency [3] 4.18 µM | Potency [4] 5.9 µM | Potency [5] 4.69 µM | Potency [6] 0.833 µM | Potency [7] 0.743 µM | Potency [8] 0.833 µM | Potency [9] 11.2 µM | Potency [10] 10 µM

C=C1C(=O)OC2C=C(C)CCC=C(C)CCC12 (stereo not drawn)
inactive: Potency [11]
active: Potency [8] 23.5 µM

COC(=O)C1=CO[C@@H](O)[C@@H]2C(CO)=CC[C@@H]12
inactive: Potency [1]

CN(C(Cc1ccc(OS(=O)(=O)c2cccc3cnccc23)cc1)C(=O)N1CCN(c2ccccc2)CC1)S(=O)(=O)c1cccc2cnccc12 (stereo not drawn)
active: Potency [4] 18.7 µM
inactive: Potency [11] | activity (max response) [9] 5.6% | Potency [10]

NC(=O)NN=Cc1ccc([N+](=O)[O-])o1
inactive: Potency [1] | Potency [2] | Potency [3] | Potency [4] | Potency [5] | Potency [6] | Potency [7] | Potency [8]

O=C(CCc1ccc(O)cc1)c1c(O)cc(O)cc1O[C@@H]1O[C@H](CO)[C@H](O)[C@H](O)[C@H]1O
inactive: Potency [11] | Potency [4] | Potency [5] | Potency [7]

C#C[C@]1(O)CC[C@@H]2[C@@H]3CCc4cc(O)ccc4[C@H]3CC[C@@]21C
active: Potency [4] 16.6 µM | Potency [6] 14.8 µM | Potency [8] 11.8 µM
inactive: Potency [11]

C=CC(=O)Nc1cccc(Nc2nc(NC3CCC(N(C)C)CC3)nc3c2ncn3C(C)C)c1 (stereo not drawn)
active: Potency [1] 2.35 µM | Potency [2] 2.35 µM | Potency [3] 3.32 µM | Potency [4] 4.18 µM | Potency [5] 3.32 µM | Potency [6] 1.05 µM | Potency [7] 2.09 µM | Potency [8] 1.05 µM

C[C@H](NC(=O)c1sccc1OCc1ccc(Cl)cc1)c1ccccc1
active: Potency [9] 25.1 µM | Potency [10] 28.2 µM
inactive: Potency [1] | Potency [2] | Potency [3] | Potency [4] | Potency [5]

CC(=O)Nc1cccc(-n2c(=O)n(C3CC3)c(=O)c3c(Nc4ccc(I)cc4F)n(C)c(=O)c(C)c32)c1
inactive: Potency [10]
active: Potency [1] 0.209 µM | Potency [2] 0.235 µM | Potency [3] 2.64 µM | Potency [4] 4.69 µM | Potency [5] 3.72 µM | Potency [6] 2.35 µM | Potency [7] 1.48 µM | Potency [8] 1.87 µM

COCCCOc1ccnc(CS(=O)c2nc3ccccc3[nH]2)c1C (stereo not drawn)
inactive: Potency [1] | Potency [2] | Potency [3] | Potency [4] | Potency [5] | Potency [7] | Potency [8] | activity (max response) [9] 10.6% and -5.29% | Potency [10]

CCCNC(=O)[C@H]1O[C@H]1C(=O)N[C@H](C(=O)N1CCC[C@@H]1C(=O)OC)C(C)CC (stereo partly drawn)
active: Potency [11] 13.2 µM | Potency [4] 16.6 µM | Potency [6] 20.9 µM | Potency [7] 14.8 µM | Potency [8] 16.6 µM

CC(C)c1c(C(=O)Nc2ccccc2)c(-c2ccccc2)c(-c2ccc(F)cc2)n1CC[C@H](O)C[C@@H](O)CC(=O)O
active: Potency [1] 16.6 µM | Potency [2] 18.7 µM

COc1ccc(-n2c(C)c([N+](=O)[O-])c3ccc(O)cc32)cc1
inactive: Potency [1] | Potency [2] | Potency [3] | Potency [4] | Potency [5] | Potency [6] | Potency [8] | activity (max response) [9] 3.14% | Potency [10]

CC(=O)N[C@@H]1[C@H](O[C@@H]2c3ccc(c(Cl)c3)Oc3cc4cc(c3O[C@H]3O[C@H](CO)[C@@H](O)[C@H](O)[C@H]3NC(=O)CCCCCCCC(C)C)Oc3ccc(cc3Cl)C[C@H]3NC(=O)[C@H](N)c5ccc(O)c(c5)Oc5cc(O)cc(c5)[C@H](NC3=O)C(=O)N[C@H]4C(=O)N[C@H]3C(=O)N[C@@H]2C(=O)N[C@@H](C(=O)O)c2cc(O)cc(O[C@H]4O[C@H](CO)[C@@H](O)[C@H](O)[C@H]4O)c2-c2cc3ccc2O)O[C@H](CO)[C@@H](O)[C@@H]1O
inactive: Potency [1] | Potency [2] | Potency [3] | Potency [5] | Potency [6] | Potency [7] | Potency [8]

COC(=O)N1CCN(Cc2cccc(NC(=O)Nc3ccc(C)nc3)c2F)CC1
inactive: Potency [1] | Potency [2] | Potency [3] | Potency [4] | Potency [5] | Potency [6] | Potency [7] | Potency [8] | activity (max response) [9] -16.4% | Potency [10]

CO[C@H]1C=CO[C@@]2(C)Oc3c(C)c(O)c4c(O)c(c(C=NN5CCN(C)CC5)c(O)c4c3C2=O)NC(=O)C(C)=CC=C[C@H](C)[C@H](O)[C@@H](C)[C@@H](O)[C@@H](C)[C@H](OC(C)=O)[C@H]1C
active: Potency [4] 2.38 µM | Potency [5] 3.78 µM
inactive: Potency [11] | Potency [8]
